According to the supplement of paper PMC11417369:
The full ranking holds about 25,000 sequences; the median of “ln(normalized median fluorescence intensity)” is about 7.1, and the highest 2% start at about 10. Many of the other results were omitted from the sample, so the highest values are more common in it than they were.

Each sequence was assayed on PfSIP2 AP2 domain 1 (GST-tagged) (assay: gcPBM binding intensity (ln(normalized median fluorescence intensity)); higher = stronger DNA binding).
How it was run: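 Binding intensity is defined as the maximum Masliner-normalised natural-log median intensity across replicate spots for either probe orientation. It was measured on an Agilent 4 × 180k array of primer-extended double-stranded 36-bp intergenic genomic probes and negative controls, to which GST-tagged P. falciparum DNA-binding domains made in E. coli were applied for 1 h in 1× PBS with 1% milk, 0.2 mg/ml BSA, 0.5% salmon testes DNA and 0.03% Triton X-100. Detection was by Alexa488 anti-GST antibody and scanning at 488 nm.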

Sequence	gcPBM binding intensity (ln)
TAAATATATTTATATTGTACATTTATGTTGATACCA [XGTACX_site228]	6.88
TATATATTTCGGTGTGCACACTTTTTATTTTTATCC [CACACA_site1726]	8.4
ATATAAATGATATGTACACACATTTATATATATAAA [CACACA_site3475]	7.04
AAATATAATATATGCACACATACATACAGATATATA [CACACA_site4235]	7.09
TCATAGGGGTAGAAGGTGCAATAAAAAAGAAGAAAA	10.7
TATTTATATTTATACACACACACAAAAAAAAAAAAA [CACACA_site6817]	7.22
CTCCTCATATAATTTTGTACATAAAAAATTACCATT [XGTACX_site3879]	7.31
CACCCATAAATATACACACGCACAACACAAAATAAA [CACACA_site2903]	7.52
TTTCTAATTTATATCACACACATATAAATATAGTAA [CACACA_site6210]	7.19
ATATATAAATAAATAGTGCATTTTAATATTTAACGT	9.27
AAACAAAAAAGAAACACACACTAATTAAATTTTCTT [CACACA_site4746]	6.74
TTTTACGTGAGTAATACACACATATAAGTTTATATA [CACACA_site4120]	6.74
TTTCATATATATGAAACACACAAAGGAAAAAAAATT [CACACA_site4144]	7.23
ATATATATATATAAAGTGCAAAAATGAAAGTAAGAC [GTGCAC_site9850]	9.25
TTTTAACAAAAAAAAAGAAAAGAAAAGAAAATAATA [XGTACX_negctrl_site530]	6.54
ATATATATATATTTCGTGCACTGATAATATTATTTT	10.2
AATATTTTATTTTGGGTGCAAAAGAATATTATTTCA	10.4
AAATAAGAAAATCATAGTACATAGGAATAGAAGAAC [XGTACX_site3135]	7.59
TGTATATGTGAAGCAAGGGATGCGGCAGACATAACA [CACACA_negctrl_site1339]	7.07
TTTTATTTATTATTATGTACACACTATATTAAAACA [XGTACX_site1265]	7.13
ATTTATTTATCTAGCTATTCACCATTTTCTTTTGTT [CACACA_negctrl_site1259]	6.61
TTTTTAAAATATTTAACACACAATTATAATGCATAA [CACACA_site3932]	7.23
AAATAAAAAAAGAAACGTACATATATTGGTTTCGTC [XGTACX_site3510]	6.96

Sequence	gcPBM binding intensity (ln)
AAAAAACGCACTCGTACACACATATTTTCTTTCTAA [CACACA_site3089]	8.76
ATATATAACGGGCACACACACATTTACGTATGAATA [CACACA_site1833]	7.39
AACAATAAAAATAATTGTACAAGTCTAAAAAAAATT [XGTACX_site20]	6.86
TTTTTTTTTTTTTTTGTGCACAATTATTTCAATTTT [GTGCAC_site9884]	8.88
ATATATAAAAAATGTGGTACATTCATTTATTATACA [XGTACX_site3495]	6.96
ATATTCTTGTTTAATACACACTGTAGTATTATATAT [CACACA_site4400]	7.17
AAAAAAATAAGGTGCACACAAAAAAAAAAAAAAAAA [CACACA_site812]	12.4
AGGTGTCATAGATGCACACAAAAGTAACACGCACCT [CACACA_site4418]	9.65
CTGTATAAAACCAATGCATGTAAATATATTAATATA [TGCATGCA_site511]	7.06
TTTTATTCCTTCTTTGCACACGTTTAAAAATATATA [CACACA_site2899]	8.04
AAATAATAAAGTATAACACACATATTTATTTATATA [CACACA_site7822]	6.73
ACTAATAATTTGTCGGTGCATAAAATTATTTTTATT [GTGCAC_site9840]	10.7
ATTCACAAATATATGGTGCATAATATATATATATAT [GTGCAC_site9674]	10.6
TAAAGATGAAATATCACACATATATAAATATATAAA [CACACA_site4580]	6.69
ATATGTATGTATTTATTATTGTGCATTGTATTTATA [CACACA_negctrl_site664]	7.44
TTTTTGTTACCTATTGTGCACTTCATATAAATTAAA	10.8
TTAAATAAAAGGTTTAGTACTTAAAATAAGAAATGA [XGTACX_site6341]	6.91
AAAAAAAAAGATCACACACACATAAATATAAACAAA [CACACA_site5285]	6.92
AAAAAAAAAAAAAAAGTGCACAGTCGTTTTAAAAAA [GTGCAC_site9848]	10.7
AAAAAAAAAATTTAGGTGCATACAAATAAATTATAT [GTGCAC_site9521]	9.85
ACATGTTCATAATTTTGTACATATTTTTATGAACAT [XGTACX_site3976]	7.12
ATATATATGTATATGTGTACTTATATTTGTCATTTT [XGTACX_site1317]	7.11
TAAATATAGGGTAATAGTACATAATTATATTCTTTT [XGTACX_site3883]	6.76

Sequence	gcPBM binding intensity (ln)
ATAAATATTGGGTGCACACACATAATATATATATAT [CACACA_site2272]	12.2
TACTTATTTGATTGGGTGCATATATATAGTATGTAT [GTGCAC_site9845]	10.6
ATGATATATTTAATAGTGCACTAATTAAAATTATTA [GTGCAC_site9418]	11
ATTTTTTTATTTTGTGCACACACATAAAAATATATA [CACACA_site762]	9.99
TTTTTTGTTACAACAGTGCAAAAAAACCTTAATGTT	7.84
TATTTTATCATTTGCACACGCACACCGACATAAAAA [CACACA_site4348]	7.71
AATATATGGTTTCATGATATTAAATTCAAAATAATG [CACACA_negctrl_site318]	6.75
GTTAATATTTTTGGGGGTACTTAAAAAAAAAAAAAA [XGTACX_site1477]	7.78
CCATGTAGTGAATAGGTGCATATCAAAAAAAAAAAA	11
TATATATATATACATTGTACATTATTGATTATAACA [XGTACX_site1678]	9.52
TAATGATAAATACATACACACAAAAAATGATATATA [CACACA_site7258]	6.86
AAAAGAAAATTAAATTAACACACATAAATATATATA [CACACA_site8482]	7.27
CTAATCGTGCACAACTGTACATTTGTCAAGGGCAAT [XGTACX_site8662]	10.4
TAAATCAAAATAATTTAACACACAATTTTAATACTG [CACACA_site8744]	6.67
TATATTACAAAAAGTACACACATAAATAAATACATA [CACACA_site975]	7.17
TTTATTAATAAAAAGGTGCAATCAGGAAAAATTATC [GTGCAC_site9626]	10.8
TTTGTAACTTCTTTCACACATATATATATATATATA [CACACA_site5603]	9.76
ATACACACAGCCTAAACATGCATATAGAAAAAAGAA [TGCATGCA_site1028]	7.4
TTATTTATTCTATGTGCATGTTATTTTTTTTTTTCG [TGCATGCA_site262]	7.6
ATATATATATTATATGCACACTAATAAGACTATTTA [CACACA_site5880]	9.55
GAAATTTTTAATGTGGTGCACAGGAAATTTTTTCTT	11
CATTATGTCATAAATGCACACATATATATATACATA [CACACA_site8454]	7.38
ATCATAAATTATTATACACACAATACGTGACCTATT [CACACA_site1906]	7.06

Sequence	gcPBM binding intensity (ln)
TTCTTTTCTCTTTTAATCATATTATATAAATGAATA [CACACA_negctrl_site820]	7.29
TATATACTCAGACATACACACAAATAAAAAAACACC [CACACA_site5820]	8.07
AATATATAGAGAGATATGCACACTGTATGAATGCAC [CACACA_site2677]	10.3
TTATTAAATTCATAAGTGCATTTATGATTAATTTTT [GTGCAC_site9749]	9.08
ACTGCGTTTTTACACGCGCACTGCAATGAACAATAT	8.05
TATGGGTTTATATAGGTGCAATATATGTATATATAA	10.2
TTATTTACTTATTGCACACATATAAAATATATTTAT [CACACA_site3101]	7.74
TATATTAACAAAATGGTGCAATAATTTCTATATTAT [GTGCAC_site9857]	10.4
TTTTTTTTTTTTGAGGTGCATATATCAGATCAATAT	10.6
TATATATTAAAAATAGTGCAAAATAATATATATATA [GTGCAC_site9716]	8.84
ATAAAAAACTCAGAGCGTACATAATTTTTTCTATTT [XGTACX_site2803]	7.24
TGTTAAAATTATTTGGTGCACTTGTTTTACCTTATT	11.3
CATATATAAATATATACACACATATATATATATATA [CACACA_site1365]	9.43
GTCCTCATCCACTATGCACACAAAAAAGAAATACAC [CACACA_site9131]	8.48
ACCTATGTATATTATACACACTCCAAACTATTATTT [CACACA_site1817]	7.19
TAATGTTGAGAATTTTGTACATATAGATCAATTTAT [XGTACX_site5426]	6.84
TAATTCTAAATAAATGTACACACAAAAATAAATGTA [CACACA_site8509]	7.02
AAATATTCATAGTATACACACATTTATTTATAACCA [CACACA_site6502]	6.9
TATATATATATGTGCACACATAAAGATATTATTTTT [CACACA_site3733]	9.51
ATATATATATATAATAAACACACAAATAGATATAAC [CACACA_site9234]	9.02
TCTTTAAAAAAAAAAAAAAAAAATTCCAAATAAATA [TGCATGCA_negctrl_site538]	6.72
TTCTTTGCTTTTCAAACACACAAAAGTTATTATATT [CACACA_site521]	7.22
AACCAAACAAATAAACGTACAAACATTACATATATT [XGTACX_site2265]	7.05
